Screening data deposited in PubChem by National Center for Advancing Translational Sciences (NCATS).
D2 PAM-1: potentiates the human D2 dopamine receptor allosterically; DiscoveRx D2 beta-arrestin cells, luminescence, 90 min; 100% = 57 uM dopamine signal; potentiation, % (no concentration beside the values); AID 624464; 360,000 tested, 0.23% active; P14416; in the data active = potentiation above about 50%; inconclusive = mostly about 30% to 49%
Target sequence (P14416 whole entry, looked up): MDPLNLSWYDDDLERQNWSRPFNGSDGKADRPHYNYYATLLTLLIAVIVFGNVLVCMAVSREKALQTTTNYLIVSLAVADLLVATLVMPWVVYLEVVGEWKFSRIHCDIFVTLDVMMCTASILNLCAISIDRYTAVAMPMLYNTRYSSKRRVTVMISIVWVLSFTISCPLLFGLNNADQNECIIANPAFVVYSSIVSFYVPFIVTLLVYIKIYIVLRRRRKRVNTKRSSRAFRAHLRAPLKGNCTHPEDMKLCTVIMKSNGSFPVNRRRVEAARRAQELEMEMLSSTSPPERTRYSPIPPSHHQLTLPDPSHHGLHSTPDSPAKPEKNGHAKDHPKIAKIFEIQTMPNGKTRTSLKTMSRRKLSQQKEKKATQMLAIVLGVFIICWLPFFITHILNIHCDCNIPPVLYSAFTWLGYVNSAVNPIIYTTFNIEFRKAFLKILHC
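PathHunter beta-arrestin assay in DiscoveRx D2 cells. Compounds were added with an EC20 of dopamine (50 nM final) for 90 min at 37 deg C. Luminescence was read 1 h after detection reagent, with 57 uM dopamine as the EC100 control.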
D2 PAM-2: positive allosteric modulators of human D2 dopamine receptor | 340,000 tested, 0.34% active | AID 485347 | P14416 | potentiation, % at 10 µM | HEK293 T-REx D2, calcium flux, EC20 dopamine potentiation;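 active = potentiation over 3 SD above the plate norm, cut at about 30% in these data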
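Primary screen. Calcium kinetics in induced HEK293 T-REx D2 cells: compound pre-addition 180 s, EC20 dopamine, 180 s more.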
D2 ag-1: activates the human D2 dopamine receptor. P14416. HEK293 T-REx D2 cells, calcium flux agonist mode. activation, % at 2 µM. 340,000 tested, 0.53% active;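 active = activation over 3 SD above normal in the single-dose calcium agonist read, cut at about 30% in these data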
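HEK293 Trex D2 cells, tetracycline-induced, o/n 30 C 5% CO2; no-wash Ca dye, RT 30–90 min; 10-cycle baseline, 23 nl cpd added, kinetic Ca read 180 s; agonist hits = positive Ca response.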
D2 antagonist: D2 dopamine receptor (human) antagonism. inhibition, % at 10 µM. 340,000 tested, 2% active. AID 485344. HEK293 TREx D2 cells, calcium flux, dopamine EC80. P14416; in the data active = inhibition above about 30%; inactive = below that, where a call was filed
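Dopamine at EC80 is the agonist stimulus; test compounds precede it by 180 s. Calcium flux read kinetically in a force-coupled, inducible HEK293 T-REx D2 cell line.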
D2 ag-2: human D2 receptor agonism in beta-arrestin assay | DiscoveRx PathHunter D2 beta-arrestin, luminescence, 90 min; 100% = 57 uM dopamine signal | activation, % (no concentration beside the values) | 360,000 tested, 0.084% active; in the data active = activation above about 40%; inconclusive = between about 15% and that limit
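DiscoveRx PathHunter D2 beta-arrestin cells (2,100/well) attached overnight, then compound-stimulated 90 min at 37 C in HBSS/10 mM HEPES/0.1% Tween-20 buffer; beta-galactosidase complementation read by luminescence after 1 h at ambient temperature. Dopamine 57 uM final (EC100) as control.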
Of the large screens only hits and unclear results are named; the others gave an inactive call; ! = not confirmed by another sample. Most compounds without a hit are left out; they make up all but 2.4% or so of the library.

CC(C)c1ccc(NC(=O)C(NS(=O)(=O)c2ccc3c(c2)CCC(=O)N3)c2ccccc2)cc1 (stereo not given)	none (no result: D2 PAM-1, D2 antagonist, D2 ag-2)
Cc1ccccc1C(=O)NNC(=S)NC(=O)c1ccccc1	D2 ag-1 51.2
CC(C)(C)c1ccc(C(=O)N2CCN(Cc3ccccc3)CC2)cc1	none
CSc1ccc(CCNC(=O)c2cc(C)nc3c2c(C)nn3-c2ccccc2)cc1	none (no result: D2 PAM-1, D2 antagonist, D2 ag-2)
Cn1c(=O)n(C)c2cc(N3CCOCC3)c(NS(=O)(=O)c3ccc(Br)cc3)cc21	none (no result: D2 PAM-1, D2 antagonist, D2 ag-2)
CCCN(CCC)CCCNC(=O)C1CCC(CNS(=O)(=O)c2ccc(NC(C)=O)cc2)CC1 (stereo not given)	none (no result: D2 PAM-1, D2 antagonist, D2 ag-2)
Cc1ccccc1OCC(O)CN1CCN(C)CC1 (stereo not given)	none
O=C(NCCN1CCN(C(=O)c2ccc(F)cc2)CC1)c1ccc(F)cc1	D2 antagonist 64.0
O=[N+]([O-])c1ccccc1NC1CCN(Cc2ccccc2)CC1	D2 antagonist 39
CC1(C(=O)NC2CCN(Cc3ccccc3)CC2)CCN1Cc1ccc(OC(F)(F)F)cc1 (stereo not given)	none (no result: D2 PAM-2, D2 ag-1, D2 antagonist)
Cc1cc(N2CCN(C)CC2)nc2ccc(NC(=S)NCCN3CCc4ccccc4C3)cc12	none
COc1ccc2nc(SCC(O)c3cccc(Br)c3)[nH]c2c1 (stereo not given)	none (no result: D2 PAM-1, D2 antagonist, D2 ag-2)
Cc1cccc(C)c1OCc1n[nH]c(=S)n1-c1ccccc1	none
CCOc1ccc(OCC(=O)Nc2c(C(=O)Nc3ccc(C)cc3)oc3ccccc23)cc1	none (no result: D2 PAM-1, D2 antagonist, D2 ag-2)
Clc1ccc(CNC2CCN(Cc3ccccc3)CC2)cc1	none
Cc1ccc(C(=O)Nc2ccccc2)cc1S(=O)(=O)N1CCN(C)CC1	D2 antagonist 35
O=C(Cn1nc(-c2ccccc2)c2c(c1=O)CCCC2)Nc1ccc(F)c(Cl)c1	none (no result: D2 PAM-1, D2 antagonist, D2 ag-2)
COc1ccc(C(C)(C)NC(=O)C2CCC(=O)N(CCCN3CCCC3=O)C2)cc1 (stereo not given)	D2 antagonist 33
CC(=O)c1cccc(NC(=O)c2ccc(C)c(S(=O)(=O)N3CCOCC3)c2)c1	D2 antagonist 50
O=C(CN1CCN(c2ccccc2F)CC1)c1c[nH]c2ccccc12	none
NC(=O)c1ccsc1NC(=O)C1CCCN1S(=O)(=O)c1ccc(Cl)cc1 (stereo not given)	none
COc1cccc(CNS(=O)(=O)c2ccc(S(=O)(=O)N3CCCC3)cc2)c1	D2 PAM-2 32
CCOC(=O)C1=C(C)NC(=S)N(C(C)=O)C1c1ccccc1 (stereo not given)	D2 antagonist 32.1
Cc1ccc2sc(NC(=O)C3CC3)nc2c1C	D2 PAM-2 36
COc1cc(OC)cc(C(=O)Nc2ccc(-n3cnnn3)c(C)c2)c1	D2 antagonist 38.0
Cc1ccc(Cl)cc1NC(=O)COC(=O)c1ccc(N2CCCC2)c([N+](=O)[O-])c1	D2 antagonist 57.2 (no result: D2 PAM-1, D2 ag-2)
NS(=O)(=O)c1ccc(NC(=O)CSc2nc3ccccc3n2-c2ccccc2)cc1	D2 antagonist 31
CC(=O)c1ccc(NC(=O)CNC2CCCCC2)cc1	none
Cc1ccc(OCCCCNC(C)(C)C)c([N+](=O)[O-])c1	none
Cc1ccc(C(=O)NC(=S)NNC(=O)c2ccc([N+](=O)[O-])cc2)cc1	D2 antagonist 33.2
CCCCC(=O)Nc1ccc2oc(-c3cccnc3)nc2c1	none
Cc1cccc(OCC(=O)OC(C)C(=O)Nc2ccc(Cl)cn2)c1 (stereo not given)	none
COc1ccc(C(=O)NNC(=O)COc2ccc(Cl)cc2C)cc1S(=O)(=O)N1CCOCC1	D2 antagonist 33
Cc1[nH]c2ccccc2c1C(=O)CN1CCN(C/C=C/c2ccccc2)CC1	D2 antagonist 80.3
CN1C(=O)CSc2ccc(NC(=O)NCc3ccccc3)cc21	D2 antagonist 30
ONC(=Nc1ccccc1)c1ccc(Cl)cc1	none
COc1ccc2c(c1)-c1ccccc1S(=O)(=O)N2C	D2 antagonist 34
Cc1ccc(NC(=O)C2CCC(CNS(=O)(=O)c3cccc4nsnc34)CC2)c(Cl)c1 (stereo not given)	none (no result: D2 PAM-1, D2 PAM-2, D2 antagonist, D2 ag-2)
Cc1ccccc1OCc1nnc(SCc2cc(=O)c3ccc(C)c(C)c3[nH]2)n1C	none (no result: D2 PAM-1, D2 antagonist, D2 ag-2)
CN(CC1CCN(CCc2cccc(C(F)(F)F)c2)CC1)C(=O)c1ccc(F)cc1	D2 antagonist 58.3
CC1(C)O[C@H]2[C@@H](O1)[C@@H](C(=O)Nc1ccc(F)c(F)c1)O[C@@H]1OC(C)(C)O[C@@H]12	none (no result: D2 PAM-1, D2 PAM-2, D2 antagonist, D2 ag-2)
Cc1cccc(OCCCCn2c(C3CC(=O)N(c4ccc(C)cc4C)C3)nc3ccccc32)c1 (stereo not given)	none (no result: D2 PAM-1, D2 antagonist, D2 ag-2)
COc1cccc(C(NC(C)=O)c2nc(-c3cccc(C(=O)O)c3)cs2)c1 (stereo not given)	none (no result: D2 PAM-2, D2 ag-1, D2 antagonist)
CN(CCC#N)C(=O)COC(=O)c1ccc(Cl)cc1O	D2 antagonist 46.6
CN(C)CC(C)(C)CNc1ccc(S(=O)(=O)N2CCCC2)cn1	none (no result: D2 PAM-2, D2 ag-1, D2 antagonist)
CC(=O)NNC(=S)NCCc1ccccc1	D2 antagonist 48.7
COCc1nnc(NC(=O)c2ccc(S(=O)(=O)N3CCCCCC3)cc2)o1	D2 PAM-2 31.9
COc1cc(CNc2cccc(C(=O)O)c2)cc(Br)c1OCC(=O)NC(C)(C)C	D2 antagonist 60
CCNC(=O)COC(=O)C1CCN(S(=O)(=O)c2ccc3c(c2)OCCO3)CC1	none
COc1ccc(OCCn2nnc3sc4c(c3c2=O)CCCC4)cc1	none (no result: D2 PAM-1, D2 antagonist, D2 ag-2)
CC(=O)N1CCc2c(sc3c2c(=O)n(-c2cc(Cl)ccc2C)c(=O)n3Cc2ccccc2F)C1	none (no result: D2 PAM-1, D2 antagonist, D2 ag-2)
COc1ccc(CC(=O)OCC(=O)NCc2ccco2)cc1	D2 antagonist 35.5
O=c1ccc(-c2ccccc2)nn1Cc1c(F)cccc1Cl	none (no result: D2 PAM-1, D2 ag-1, D2 antagonist, D2 ag-2)
Cc1sc2ncnc(N3CCC(C(=O)Nc4cc(C(F)(F)F)ccc4OCC(F)(F)F)CC3)c2c1C	none (no result: D2 PAM-2, D2 ag-1, D2 antagonist)
COc1ccc(-c2ccc(-c3nnc(Cc4ccc(OC)c(OC)c4)o3)cc2)cc1	D2 antagonist 30
Cc1cccc(C(=O)NCC(c2ccco2)S(=O)(=O)c2cccs2)c1 (stereo not given)	none (no result: D2 PAM-1, D2 antagonist, D2 ag-2)
O=C(Nc1ccc(-c2cn3cccnc3n2)cc1)c1cc(Br)ccc1Cl	none (no result: D2 PAM-1, D2 antagonist, D2 ag-2)
CC1CN(Cc2csc(-c3ccc(Cl)cc3)n2)CC(C)O1 (stereo not given)	D2 antagonist 37
CSc1cccc(NC(=O)/C=C/c2ccccc2)c1	D2 antagonist 39
Cn1c(SCC(=O)Nc2ccc(Cl)cc2F)nnc1-c1ccco1	D2 antagonist 40.4
Clc1ccc(/C=C\c2nccc3c2[nH]c2ccccc23)cc1	D2 antagonist 66.4
